# Reference: the supplement of paper PMC10849652
# The full data set covers some 8,800 targets. This sample favours those with a hit. About 0.5% of all pairs of compound and target were hits. A number with no mark means an inactive call.
# Tests used:
# Assay in all cases: log2 fold change, soluble protein after heating vs DMSO (PISA); higher = thermal stabilisation; K562 lysate, 10 uM; active = over 0.2 and 3.5 SD of the protein, either way, in both replicates (recomputed)
# lapatinib = compound: CS(=O)(=O)CCNCc1ccc(-c2ccc3ncnc(Nc4ccc(OCc5cccc(F)c5)c(Cl)c4)c3c2)o1 [lapatinib]
# Summary of the method: (§1)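 To prepare the extract, K562 pellets were dounce-homogenised in PBS pH 7.4 with 1 mM MgCl2, giving crude material at 1 mg/mL protein. This was treated with 10 μM compound for 30 min, then heated in aliquots for 3 min over 48°C-58°C before pooling and addition of NP-40 to 0.5% at 4°C. Centrifugation at 21,000xg for 90 min left soluble protein in the supernatant, which TMTpro 16plex LC-MS/MS quantified with equalised channel sums. Results are log-two fold changes in thermal stability compared with solvent controls, from duplicates.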
# pictilisib = compound: CS(=O)(=O)N1CCN(Cc2cc3nc(-c4cccc5[nH]ncc45)nc(N4CCOCC4)c3s2)CC1 [pictilisib]
# Summary of the method: as §1
# crizotinib = compound: C[C@@H](Oc1cc(-c2cnn(C3CCNCC3)c2)cnc1N)c1c(Cl)ccc(F)c1Cl [crizotinib]
# Summary of the method: as §1
# [1] = compound: C[C@H](C1=CC=C(C=C1)C(=O)NC2=C3C=CNC3=NC=C2)N
# Summary of the method: as §1
# duvelisib = compound: C[C@H](Nc1ncnc2nc[nH]c12)c1cc2cccc(Cl)c2c(=O)n1-c1ccccc1 [duvelisib]
# Summary of the method: as §1
# gandotinib = compound: Cc1cc(Nc2cc(CN3CCOCC3)c3nc(C)c(Cc4ccc(Cl)cc4F)n3n2)n[nH]1 [gandotinib]
# Summary of the method: as §1
# tozasertib = compound: Cc1cc(Nc2cc(N3CCN(C)CC3)nc(Sc3ccc(NC(=O)C4CC4)cc3)n2)n[nH]1 [tozasertib]
# Summary of the method: as §1
# doramapimod = compound: Cc1ccc(-n2nc(C(C)(C)C)cc2NC(=O)Nc2ccc(OCCN3CCOCC3)c3ccccc23)cc1 [doramapimod]
# Summary of the method: as §1
# bafetinib = compound: Cc1ccc(NC(=O)c2ccc(CN3CC[C@H](N(C)C)C3)c(C(F)(F)F)c2)cc1Nc1nccc(-c2cncnc2)n1 [bafetinib]
# Summary of the method: as §1
# [2] = compound: Cc1cccc(CC(=O)N2CCc3c2ccc(-c2cn(C)c4ncnc(N)c24)c3F)n1
# Summary of the method: as §1
# nilotinib = compound: Cc1cn(-c2cc(NC(=O)c3ccc(C)c(Nc4nccc(-c5cccnc5)n4)c3)cc(C(F)(F)F)c2)cn1 [nilotinib]
# Summary of the method: as §1
# [3] = compound: Cc1nc(Nc2n[nH]c3c2CN(C(=O)N[C@H](CN(C)C)c2ccccc2)C3(C)C)c2sccc2n1
# Summary of the method: as §1
# dasatinib = compound: Cc1nc(Nc2ncc(C(=O)Nc3c(C)cccc3Cl)s2)cc(N2CCN(CCO)CC2)n1 [dasatinib]
# Summary of the method: as §1
# [4] = compound: Cc1ncc(-c2ccnc(Nc3ccc(S(C)(=O)=O)cc3)n2)n1C(C)C
# Summary of the method: as §1
# [5] = compound: Cn1cc(-c2ccc3c(c2)CCN3C(=O)Cc2cccc(C(F)(F)F)c2)c2c(N)ncnc21
# Summary of the method: as §1
# quisinostat = compound: Cn1cc(CNCC2CCN(c3ncc(C(=O)NO)cn3)CC2)c2ccccc21 [quisinostat]
# Summary of the method: as §1
# tipifarnib = compound: Cn1cncc1[C@@](N)(c1ccc(Cl)cc1)c1ccc2c(c1)c(-c1cccc(Cl)c1)cc(=O)n2C [tipifarnib]
# Summary of the method: as §1
# [6] = compound: NC(=O)Nc1cc(-c2cccc(F)c2)sc1C(=O)N[C@H]1CCCNC1
# Summary of the method: as §1
# [7] = compound: NC(=O)c1cnc(N[C@@H]2CCCC[C@@H]2N)nc1Nc1cccc(-n2nccn2)c1
# Summary of the method: as §1
# [8] = compound: NC1(c2ccc(-c3nc4ccn5c(=O)[nH]nc5c4cc3-c3ccccc3)cc2)CCC1
# Summary of the method: as §1
# Sequence of UniProt O43823 (O43823 whole entry, looked up): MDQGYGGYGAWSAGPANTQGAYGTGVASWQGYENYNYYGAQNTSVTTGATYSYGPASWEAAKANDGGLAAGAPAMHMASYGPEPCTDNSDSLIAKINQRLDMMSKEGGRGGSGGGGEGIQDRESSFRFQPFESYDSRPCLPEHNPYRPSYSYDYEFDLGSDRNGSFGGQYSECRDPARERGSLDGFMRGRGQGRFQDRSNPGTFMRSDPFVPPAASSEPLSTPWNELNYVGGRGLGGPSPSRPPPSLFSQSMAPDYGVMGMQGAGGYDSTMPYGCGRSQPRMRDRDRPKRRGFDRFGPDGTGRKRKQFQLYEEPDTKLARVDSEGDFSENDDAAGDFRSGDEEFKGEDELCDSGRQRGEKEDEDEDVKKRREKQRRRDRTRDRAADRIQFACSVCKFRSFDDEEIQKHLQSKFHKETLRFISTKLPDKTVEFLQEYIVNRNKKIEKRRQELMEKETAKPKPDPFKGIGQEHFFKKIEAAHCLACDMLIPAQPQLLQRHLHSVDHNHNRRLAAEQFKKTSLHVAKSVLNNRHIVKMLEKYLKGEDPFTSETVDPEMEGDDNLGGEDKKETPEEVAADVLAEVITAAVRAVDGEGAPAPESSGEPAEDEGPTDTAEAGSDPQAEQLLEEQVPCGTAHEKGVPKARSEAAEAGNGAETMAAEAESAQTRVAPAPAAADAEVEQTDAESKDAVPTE
# Sequence of UniProt P52895 (P52895 whole entry, looked up): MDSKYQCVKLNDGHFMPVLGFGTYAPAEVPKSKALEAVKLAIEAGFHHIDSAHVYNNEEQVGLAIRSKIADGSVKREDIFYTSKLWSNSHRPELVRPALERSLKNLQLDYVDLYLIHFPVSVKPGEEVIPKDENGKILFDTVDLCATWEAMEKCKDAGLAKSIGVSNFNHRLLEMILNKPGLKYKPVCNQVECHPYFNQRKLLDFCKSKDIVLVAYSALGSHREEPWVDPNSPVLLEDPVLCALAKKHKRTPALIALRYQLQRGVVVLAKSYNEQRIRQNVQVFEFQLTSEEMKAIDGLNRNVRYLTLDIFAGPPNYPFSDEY
# Sequence of UniProt Q9UJX3 (Q9UJX3 whole entry, looked up): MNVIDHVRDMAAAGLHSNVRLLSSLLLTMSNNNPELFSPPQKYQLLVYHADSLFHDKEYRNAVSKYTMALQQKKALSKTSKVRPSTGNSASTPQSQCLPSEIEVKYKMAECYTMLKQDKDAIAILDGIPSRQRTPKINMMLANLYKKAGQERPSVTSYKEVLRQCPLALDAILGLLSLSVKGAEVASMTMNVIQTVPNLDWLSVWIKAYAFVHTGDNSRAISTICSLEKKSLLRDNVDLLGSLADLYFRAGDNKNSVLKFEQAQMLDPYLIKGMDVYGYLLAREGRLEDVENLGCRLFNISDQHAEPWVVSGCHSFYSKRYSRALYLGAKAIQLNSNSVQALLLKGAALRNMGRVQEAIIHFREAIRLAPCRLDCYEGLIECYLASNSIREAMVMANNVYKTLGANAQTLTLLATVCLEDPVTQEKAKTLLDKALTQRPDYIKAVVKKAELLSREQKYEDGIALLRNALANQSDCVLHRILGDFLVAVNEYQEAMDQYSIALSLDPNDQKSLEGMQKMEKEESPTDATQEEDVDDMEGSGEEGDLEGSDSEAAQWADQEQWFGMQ
# Sequence of UniProt Q99943 (Q99943 whole entry, looked up): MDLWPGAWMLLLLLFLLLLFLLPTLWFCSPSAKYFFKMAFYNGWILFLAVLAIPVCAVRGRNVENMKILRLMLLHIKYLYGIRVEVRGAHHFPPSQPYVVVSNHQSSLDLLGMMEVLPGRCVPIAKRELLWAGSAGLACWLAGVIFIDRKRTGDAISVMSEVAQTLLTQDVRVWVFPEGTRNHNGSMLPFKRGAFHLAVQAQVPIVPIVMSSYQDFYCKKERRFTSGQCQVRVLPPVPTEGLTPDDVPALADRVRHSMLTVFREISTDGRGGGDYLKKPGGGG
# Sequence of UniProt P35573 (P35573 whole entry, looked up): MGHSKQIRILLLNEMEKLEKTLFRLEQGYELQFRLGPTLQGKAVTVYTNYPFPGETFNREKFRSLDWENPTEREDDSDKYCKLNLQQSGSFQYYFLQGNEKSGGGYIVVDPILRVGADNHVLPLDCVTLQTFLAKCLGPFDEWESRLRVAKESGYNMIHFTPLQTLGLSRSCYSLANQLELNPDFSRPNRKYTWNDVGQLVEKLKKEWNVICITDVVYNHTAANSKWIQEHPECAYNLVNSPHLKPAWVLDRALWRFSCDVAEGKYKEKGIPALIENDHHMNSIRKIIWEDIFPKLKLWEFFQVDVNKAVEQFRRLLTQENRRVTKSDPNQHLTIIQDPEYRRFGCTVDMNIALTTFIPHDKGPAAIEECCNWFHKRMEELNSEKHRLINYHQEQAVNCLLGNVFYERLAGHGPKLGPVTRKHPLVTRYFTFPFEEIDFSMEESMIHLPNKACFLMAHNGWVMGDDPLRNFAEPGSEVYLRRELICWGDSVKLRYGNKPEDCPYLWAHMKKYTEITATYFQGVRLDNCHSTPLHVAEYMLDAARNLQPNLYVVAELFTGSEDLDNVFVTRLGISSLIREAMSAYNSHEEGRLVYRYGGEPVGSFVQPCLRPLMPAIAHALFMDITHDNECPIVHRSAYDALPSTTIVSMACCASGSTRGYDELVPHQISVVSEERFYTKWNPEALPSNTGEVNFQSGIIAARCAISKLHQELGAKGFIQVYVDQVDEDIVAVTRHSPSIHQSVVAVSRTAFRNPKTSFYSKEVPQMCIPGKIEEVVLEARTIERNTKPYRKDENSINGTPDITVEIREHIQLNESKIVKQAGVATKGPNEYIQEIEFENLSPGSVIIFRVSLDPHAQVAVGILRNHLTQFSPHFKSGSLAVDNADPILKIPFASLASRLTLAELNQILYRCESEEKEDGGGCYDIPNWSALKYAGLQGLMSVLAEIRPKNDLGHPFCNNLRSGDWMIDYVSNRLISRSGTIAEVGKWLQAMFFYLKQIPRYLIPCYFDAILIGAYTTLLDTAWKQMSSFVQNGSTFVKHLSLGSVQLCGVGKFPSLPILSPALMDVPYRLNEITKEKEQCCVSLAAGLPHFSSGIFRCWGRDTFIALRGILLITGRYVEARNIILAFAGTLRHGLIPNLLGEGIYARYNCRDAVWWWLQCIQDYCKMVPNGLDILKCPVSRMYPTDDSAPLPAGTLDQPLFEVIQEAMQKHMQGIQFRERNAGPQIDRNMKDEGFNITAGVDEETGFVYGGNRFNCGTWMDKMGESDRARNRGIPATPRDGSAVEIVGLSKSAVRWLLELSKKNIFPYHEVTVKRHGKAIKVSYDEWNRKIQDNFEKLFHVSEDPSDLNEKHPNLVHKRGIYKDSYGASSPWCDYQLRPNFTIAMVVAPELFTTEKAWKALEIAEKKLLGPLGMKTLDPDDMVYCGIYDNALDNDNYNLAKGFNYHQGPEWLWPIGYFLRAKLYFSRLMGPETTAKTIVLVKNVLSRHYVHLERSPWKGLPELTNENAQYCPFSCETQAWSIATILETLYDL
# Sequence of UniProt Q8IZP0 (Q8IZP0 whole entry, looked up): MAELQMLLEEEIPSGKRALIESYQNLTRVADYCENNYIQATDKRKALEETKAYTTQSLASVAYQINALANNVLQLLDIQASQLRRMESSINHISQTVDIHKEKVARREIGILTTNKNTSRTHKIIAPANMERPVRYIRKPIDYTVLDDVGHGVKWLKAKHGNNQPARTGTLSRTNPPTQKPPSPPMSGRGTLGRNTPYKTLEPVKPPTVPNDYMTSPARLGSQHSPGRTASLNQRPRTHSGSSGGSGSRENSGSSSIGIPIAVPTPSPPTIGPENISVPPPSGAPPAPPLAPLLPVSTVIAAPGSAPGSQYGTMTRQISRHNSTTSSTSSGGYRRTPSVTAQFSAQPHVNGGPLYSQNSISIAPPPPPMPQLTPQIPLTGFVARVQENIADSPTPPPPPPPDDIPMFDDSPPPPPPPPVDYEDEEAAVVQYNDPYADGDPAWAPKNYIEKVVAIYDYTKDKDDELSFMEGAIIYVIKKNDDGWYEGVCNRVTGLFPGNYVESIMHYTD
# Sequence of UniProt O43865 (O43865 whole entry, looked up): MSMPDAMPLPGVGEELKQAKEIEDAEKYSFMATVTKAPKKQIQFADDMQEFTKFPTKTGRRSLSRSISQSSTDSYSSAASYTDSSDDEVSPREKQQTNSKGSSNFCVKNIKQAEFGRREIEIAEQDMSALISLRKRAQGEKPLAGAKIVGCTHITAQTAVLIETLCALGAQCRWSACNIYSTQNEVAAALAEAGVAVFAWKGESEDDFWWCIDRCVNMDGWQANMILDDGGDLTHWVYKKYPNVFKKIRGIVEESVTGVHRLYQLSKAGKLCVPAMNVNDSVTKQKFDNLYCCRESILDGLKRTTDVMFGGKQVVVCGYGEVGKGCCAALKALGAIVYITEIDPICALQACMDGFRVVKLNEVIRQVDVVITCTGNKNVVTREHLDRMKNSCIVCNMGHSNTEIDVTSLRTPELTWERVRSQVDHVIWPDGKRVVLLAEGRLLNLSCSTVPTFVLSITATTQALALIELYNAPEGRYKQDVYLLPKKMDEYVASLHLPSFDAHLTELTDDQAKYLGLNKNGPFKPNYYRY
# Sequence of UniProt P00568 (P00568 whole entry, looked up): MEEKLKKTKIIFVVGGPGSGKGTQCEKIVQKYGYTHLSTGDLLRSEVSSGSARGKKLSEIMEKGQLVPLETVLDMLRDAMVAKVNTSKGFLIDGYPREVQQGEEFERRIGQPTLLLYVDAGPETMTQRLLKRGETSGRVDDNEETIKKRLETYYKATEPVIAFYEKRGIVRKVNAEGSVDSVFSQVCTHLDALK
# Sequence of UniProt Q9UH62 (Q9UH62 whole entry, looked up): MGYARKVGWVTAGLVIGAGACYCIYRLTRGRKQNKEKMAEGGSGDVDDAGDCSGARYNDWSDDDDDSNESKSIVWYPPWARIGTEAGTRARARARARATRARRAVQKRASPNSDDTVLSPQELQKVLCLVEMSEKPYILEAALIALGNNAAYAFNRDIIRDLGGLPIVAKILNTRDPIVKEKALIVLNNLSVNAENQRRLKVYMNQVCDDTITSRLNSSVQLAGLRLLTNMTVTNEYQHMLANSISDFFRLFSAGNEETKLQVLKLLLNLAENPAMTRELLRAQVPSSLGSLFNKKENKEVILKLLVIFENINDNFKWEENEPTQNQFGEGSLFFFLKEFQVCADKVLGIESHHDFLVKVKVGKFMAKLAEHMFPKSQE
Target,log2 fold change (lapatinib),log2 fold change (pictilisib),log2 fold change (crizotinib),log2 fold change [1],log2 fold change (duvelisib),log2 fold change (gandotinib),log2 fold change (tozasertib),log2 fold change (doramapimod),log2 fold change (bafetinib),log2 fold change [2],log2 fold change (nilotinib),log2 fold change [3],log2 fold change (dasatinib),log2 fold change [4],log2 fold change [5],log2 fold change (quisinostat),log2 fold change (tipifarnib),log2 fold change [6],log2 fold change [7],log2 fold change [8]
AGL (UniProt P35573),-0.004,0,-0.019,0.115,-0.013,-0.094,0.014,0.029,-0.037,-0.059,-0.024,-0.007,-0.027,-0.005,0.028,-0.016,0.016,0.038,0.016,-0.007
ALDH1B1 (UniProt P30837),-0.012,0.008,-0.007,-0.024,0.058,0.052,0.021,-0.017,-0.049,-0.041,0.096,-0.015,-0.022,0.013,0.034,0.118,0.05,0.046,0.011,0.003
ABI1 isoform 9 (UniProt Q8IZP0),0.011,-0.048,-0.006,-0.26 (active),0.01,0.13,0.008,-0.015,0.08,0.163,-0.006,-0.004,-0.001,-0.02,-0.016,0.003,-0.01,-0.023,0.003,0.032
ARL8A (UniProt Q96BM9),-0.11,0.038,0.091,0.426 (active),-0.078,0,-0.063,-0.005,-0.016,-0.088,0.003,0.049,0.037,0.091,-0.049,0.17,-0.203,0.153,0.247,-0.054
ADRM1 (UniProt Q16186),-0.009,-0.012,-0.05,0.019,0.03,-0.014,-0.019,0.042,0.006,0.02,0.002,-0.006,-0.063,0.015,-0.003,-0.102,-0.017,0.011,0.008,-0.003
ARMC6 (UniProt Q6NXE6),0,-0.015,-0.022,0.012,-0.027,-0.067,0.024,0,-0.016,-0.009,-0.001,-0.006,-0.055,-0.017,0.013,-0.057,0,0.094,0.017,-0.031
AK1 (UniProt P00568),-0.027,-0.011,0.091,0.285 (active),-0.001,-0.118,0.023,-0.037,0.06,-0.189,0.023,0.008,-0.038,0.015,0.011,0.118,0.056,0.004,0.003,0.009
AGPAT1 (UniProt Q99943),-0.122,0.009,-0.029,-0.019,0.009,-0.034,0.041,0.028,-0.057,0.091,-0.021,-0.004,-0.069,0.055,-0.062,0.043,-0.058,-0.028,0.028,-0.003
ANP32E (UniProt Q9BTT0),-0.026,0.003,0.007,-0.017,0.015,0.013,0.041,-0.017,-0.003,-0.032,0.075,0.025,0.015,0.028,-0.038,0.016,-0.02,-0.011,-0.065,0.023
ARMCX3 (UniProt Q9UH62),-0.058,0.005,-0.076,0.078,0.064,-0.064,0.005,-0.003,-0.044,0.032,0.023,-0.028,-0.107,-0.003,0.067,-0.057,-0.008,0.04,0.008,-0.002
APEX1 (UniProt P27695),0.022,0.039,-0.01,0.352 (active),-0.025,-0.042,-0.029,-0.045,0.106,-0.067,0.045,-0.037,0.002,-0.027,0.018,0.016,0.001,0.021,-0.011,-0.008
AKR1C2 (UniProt P52895),-0.012,-0.022,-0.059,-0.201,0.049,0.276 (active),0.014,-0.011,0.108,0.18,0.02,-0.031,-0.006,-0.009,-0.045,-0.043,0,0.019,-0.039,-0.034
AKAP8 (UniProt O43823),0.008,-0.126,0.023,0.035,0.022,0.003,0.017,-0.071,-0.119,0.039,-0.3 (active),0.039,0.01,-0.001,0.006,-0.075,0.025,0.084,0.022,0.059
AK2 (UniProt P54819),0.058,-0.005,-0.007,0.076,-0.031,0,0,0.061,0.005,-0.046,0.003,-0.006,0.079,-0.013,-0.022,0.024,0.007,-0.066,0.013,0.004
AHCYL1 (UniProt O43865),-0.001,0.008,-0.028,-0.012,0.043,-0.067,-0.031,0.013,-0.047,0.001,-0.077,-0.011,-0.015,0.021,0.02,-0.079,-0.001,0.066,-0.005,-0.087
ANAPC7 (UniProt Q9UJX3),-0.017,0.002,-0.029,-0.009,-0.018,-0.042,-0.019,0.023,-0.036,0.002,-0.004,-0.006,-0.004,0.008,0.02,-0.054,-0.019,0.03,0,-0.018
